Data on 58 molecules can be found in PubChem BioAssay AID2314 (National Center for Advancing Translational Sciences (NCATS), 2010).

The structures appear in SMILES notation. In all, about 300,000 compounds went through this assay and about 37,000 (12%) were called active. This is one part of a sample in which actives are shown more often than they occur. Cut-off read from the data, not from the text of the source: active = max response mostly above about 13% (no sharp cut-off); inactive = mostly below about 14%.

This assay is described as follows: Cycloheximide Counterscreen for Small Molecule Inhibitors of Shiga Toxin. Note: read at 38.3 µM for the half of the compounds with a filed dose; 0% is about no effect. Conditions: cell reporter, cycloheximide protein synthesis inhibition counterscreen; hits give high values.
Take `CC1C(=O)Nc2ccccc2N1C(=O)c1c(F)cccc1F` (stereo not drawn): the max response is -2.05% (inactive).
Consider `COc1cc(C(=O)NCc2nnc(SCC(=O)c3ccc(Cl)cc3)o2)cc(OC)c1OC`, for which the max response was 2.18% (inactive).
For `O=C(Nc1ccc(Br)cn1)C1CCN(S(=O)(=O)c2cccs2)CC1` the value was 2.63% (inactive); for `CCn1ccnc1CN(C)C(=O)c1cc(COc2ccc(-n3cncn3)cc2)on1`, -1.13% (inactive); for `O=C(Nc1ccncc1)c1c(F)cccc1F`, 14.2% (inactive).
For `NC(=O)COc1ccc2c3c(c(=O)oc2c1)CCCCC3` the value was 12.8% (active); for `O=C(COc1ncnc2c(Cl)cc(Cl)cc12)N1CCN(S(=O)(=O)c2ccccc2)CC1`, 4.8% (inactive).
In the case of `COc1ccc(CN2CCN(Cc3cn(C)nc3-c3ccccc3)CC2CCO)c(C)c1C` (stereo not drawn), the max response was 7.91% (inactive).
To `CN(c1ccccc1)S(=O)(=O)c1cccc(NC(=O)Cc2c(F)cccc2Cl)c1` belongs 10.4% (inactive); to `C[n+]1ccc(/C=C/c2c[nH]c3ccccc23)cc1`, 0.857% (inactive); to `COc1ccccc1OCC(=O)OCn1c(SC)nnc(C)c1=O`, -1.41% (inactive).
Consider `CCN(CC)S(=O)(=O)c1ccc(N(C)Cc2cccc(OC)c2OC)nc1`, for which the max response is 10.4% (inactive).
Consider `CC(=O)N1c2ccc(S(=O)(=O)N3CCC(C(=O)NC4CCCCC4C)CC3)cc2CC1C` (stereo not drawn), for which the max response was 4.46% (inactive).
In the case of `CC(C)(C)c1nc2ccccc2c(=O)n1N1C(=O)c2ccccc2C1=O`, the max response was -2.32% (inactive).
To `COc1ccc(NC(=O)N2CCCC(C(=O)Nc3ccccc3OC)C2)cc1` (stereo not drawn) belongs -2.82% (inactive).
To `CCOc1ccc2nc(Nc3nc4ccc(NC(C)=O)cc4s3)sc2c1` belongs -1.98% (inactive); to `Cc1ccccc1OCC(=O)NNC(=O)c1cc(S(=O)(=O)N(C)C)ccc1N1CCCC1`, -2.55% (inactive); to `C/C(CC(=O)Nc1ccc(N(C)C)cc1)=N\NC(=O)c1ccccc1F`, 38.4% (active).
To `COc1ccccc1N1N=C(c2cccs2)CC1c1ccccc1` (stereo not drawn) belongs 6.34% (inactive); to `CC(C)C[C@@H](COc1ccccc1)N1CCN(CC(C)C)CCC1=O`, 12.1% (inactive); to `CC1CN(c2nc(Nc3ccccc3)nc(N)c2[N+](=O)[O-])CC(C)O1` (stereo not drawn), 1.21% (inactive).
With `COc1ccc(CCNc2cc(C)nc3c(-c4ccc(Cl)cc4)c(C)nn23)cc1OC`, the max response is -1.95% (inactive).
To `O=C(NCCc1ccccc1)c1ccc(OCCOc2ccccc2)cc1` belongs 0.57% (inactive); to `COc1ccc(NC(=O)CSc2nc(C)cs2)cc1`, 27.7% (active); to `NS(=O)(=O)c1cccc(NC(=O)CC23CC4CC(CC(Br)(C4)C2)C3)c1`, -0.826% (inactive).
Turning to `Cc1cc(OC(=O)c2ccccc2Cl)ccc1N1C(=O)CCC1=O`, the max response was 43.6% (active).
On to `CCc1ccc(S(=O)(=O)N/N=C\c2ccc([N+](=O)[O-])o2)cc1`, for which the max response is 5.73% (inactive).
For `COc1ccc2c(c1)C(SCC(=O)NCc1ccccc1)CC(C)(C)O2` (stereo not drawn) the value was -3.58% (inactive); for `COc1ccc2[nH]c(=O)c(CNc3ccc(C)c(C)c3)cc2c1`, 15% (active).
For `CCN1CCC(=NNC(=O)c2ccc(C)c([N+](=O)[O-])c2)CC1` the value was -3.08% (inactive); for `COc1ccc(NC(=S)N2CCCC(CO)C2)c(OC)c1` (stereo not drawn), -1.58% (inactive); for `CC1CCC(NC(=O)CN(C)S(=O)(=O)c2ccc3c(c2)c(=O)n(C)c(=O)n3C)CC1` (stereo not drawn), -2.52% (inactive).
For `CC1CCN(CCCn2c(SCC(=O)NC3CCCC3)nc3ccccc3c2=O)CC1` the value was -1.13% (inactive); for `CCCCN(CCCC)CC(O)Cn1c2ccccc2c(=O)c2ccccc21` (stereo not drawn), 1.42% (inactive).
Turning to `O=C(N/N=C/c1cccc([N+](=O)[O-])c1)C1CC(=O)N(c2ccc(Br)cc2)C1` (stereo not drawn), the max response was 0.637% (inactive).
With `O=C(CC1CCCCC1)NCc1ccccc1`, the max response is 17.3% (active).
For the molecule `O=C(CSc1nnc(-c2ccccc2O)o1)NC1CCCCC1`, the max response is -5.38% (inactive).
To `CC(=O)c1ccc(N2CCN(C(=O)CCNC(=O)Cn3ccc4ccccc4c3=O)CC2)cc1` belongs -4.48% (inactive); to `CN1CCN(/N=C2/C(=O)Nc3ccc([N+](=O)[O-])cc32)CC1`, 9.26% (inactive).
For `COc1ccc(/C=N/Nc2nc3ccccc3o2)cc1OC` the value was 32.2% (active).
As for `Cc1ccc2c(c1)N(S(=O)(=O)c1cc(-c3cc(C)no3)ccc1C)CCO2`, the max response is 1.76% (inactive).
To `COc1nc(-c2ccc(Cl)cc2)ccc1-c1noc(-c2cccs2)n1` belongs -1.17% (inactive); to `OCCCNc1nccc(-c2cc(Nc3cccc(Cl)c3)ncn2)n1`, 26.9% (active); to `O=C(CN1CCCCCC1)Nc1ccc(S(=O)(=O)N2CCCCC2)cc1`, -2.88% (inactive).
On to `O=C(Cc1ccc(-n2c(=O)c3sccc3n(Cc3ccc(F)cc3)c2=O)cc1)NCc1ccco1`, for which the max response was -2.83% (inactive).
`COc1ccc(N2CCN(C3CCCCC3NS(=O)(=O)c3ccccc3)CC2)cc1` (stereo not drawn): the max response is -5.98% (inactive).
Regarding `O=C(O)c1ccccc1C(=O)Nc1ccccc1[N+](=O)[O-]`, the max response was 0.991% (inactive).
To `Cc1c(NC(=O)Nc2ccccc2)cccc1[N+](=O)[O-]` belongs -0.54% (inactive); to `NS(=O)(=O)c1ccc2nc(NC(=O)CS(=O)(=O)c3ccc(F)cc3)sc2c1`, 1.51% (inactive); to `COc1cccc(Oc2ccc(N)cc2)c1`, 19.4% (active).
To `CCOc1ccccc1-c1nc(CN2CCC(C(=O)N3CCOCC3)CC2)c(C)o1` belongs 5.66% (inactive).
For the molecule `CCCOc1ccc2c3c(c(=O)oc2c1OCCC)CCC3`, the max response is -3.41% (inactive).
To `N/C(=N\OC(=O)Cc1ccc([N+](=O)[O-])cc1)c1ccccn1` belongs 61.5% (active).
For `Cc1cccc(C)c1OCCN1CCOCC1` the value was 0.405% (inactive); for `CCCOc1ccc(C2NC(=O)NC(c3ccccc3)=C2C(C)=O)cc1OCC` (stereo not drawn), -7.3% (inactive); for `CCOC(=O)c1csc(NC(=O)c2ccc(S(=O)(=O)N3CCCC3)cc2)n1`, -1.54% (inactive).
Consider `COC(=O)c1ccc(NC(=O)c2ccco2)cc1`, for which the max response is 25.4% (active).
On to `O=C(NC1CCN(Cc2ccccc2)CC1)c1c(F)cccc1F`, for which the max response was -3.43% (inactive).
